The list shows a part of the results. Values without a mark were called inactive. The source made the active and inactive calls. Rule as the data show it: active = inhibition above about 38%; inactive = the rest.
Molecular target: Serine protease Rv3671c (Mycobacterium tuberculosis (strain ATCC 25618 / H37Rv)) (UniProt P9WHR9)
Test: Rv3671c serine protease inhibitors, retest, confirmation, biochemical, fluorescence polarization, M. tuberculosis H37Rv (AID 2761)
Settings: at 5.96 µM; active compounds read high

Sequence of Serine protease Rv3671c (Mycobacterium tuberculosis (strain ATCC 25618 / H37Rv)) (P9WHR9 whole entry, looked up): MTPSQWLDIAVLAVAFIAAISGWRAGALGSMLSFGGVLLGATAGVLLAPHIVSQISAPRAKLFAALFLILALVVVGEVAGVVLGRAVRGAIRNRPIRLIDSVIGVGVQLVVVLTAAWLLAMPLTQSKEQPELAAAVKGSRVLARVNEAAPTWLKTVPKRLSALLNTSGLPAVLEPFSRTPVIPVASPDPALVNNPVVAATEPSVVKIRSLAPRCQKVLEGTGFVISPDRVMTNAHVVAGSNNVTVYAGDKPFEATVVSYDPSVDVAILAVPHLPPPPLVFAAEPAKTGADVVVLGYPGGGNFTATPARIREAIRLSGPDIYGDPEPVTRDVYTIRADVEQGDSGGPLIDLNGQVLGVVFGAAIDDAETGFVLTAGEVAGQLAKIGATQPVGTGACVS

| Structure (SMILES) | inhibition |
| --- | --- |
| COCCOC(=O)c1sc(=S)n(CCOC)c1N | 28.9% |
| c1ccc2[nH]c(-c3nc4ccccc4[nH]3)nc2c1 | 66.6% (active) |

From PubChem BioAssay AID2761 (The Scripps Research Institute Molecular Screening Center, 2010)
